# Measured values: article PMC7862700, “An all-to-all approach to the identification of sequence-specific readers for epigenetic DNA modifications on cytosine”
# Assays:
# Test in all cases: DAPPL (digital affinity profiling via proximity ligation, sequencing); 10 mM Tris-HCl pH 7.5, 50 mM NaCl, 1 mM DTT, 4% glycerol, room temperature, 30 min; GST-TFs on glutathione beads, 16-mer random dsDNA library, 0.1% formaldehyde crosslink after washing; high values mean tight binding
# FEV = molecular target: T1, FEV (Homo sapiens, UniProt Q99581 1-238); settings: protein: recombinant; tags: N-terminal GST; dsDNA, one strand shown
# T1 sequence: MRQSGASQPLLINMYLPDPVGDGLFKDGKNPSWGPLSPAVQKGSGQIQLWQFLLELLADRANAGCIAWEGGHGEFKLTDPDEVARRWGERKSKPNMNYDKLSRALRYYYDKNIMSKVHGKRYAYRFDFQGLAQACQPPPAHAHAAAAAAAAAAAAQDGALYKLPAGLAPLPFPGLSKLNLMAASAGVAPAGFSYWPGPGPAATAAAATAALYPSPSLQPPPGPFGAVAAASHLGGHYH
# Method in brief: (§1)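 After expression in yeast as GST fusions, human transcription factors were bound to glutathione beads, DNA-barcoded and mixed with a tag-only sample. The pools were incubated with 200 nmole of a 16-mer random double-stranded DNA library in Tris/NaCl/DTT/glycerol buffer (30 min, room temperature), washed and crosslinked with 0.1% formaldehyde. Proximity ligation with BsaI/T4 ligase ran for 1 h at 37 °C, before PCR amplification and sequencing on an Illumina NextSeq500. Binding signal is a hexamer's read frequency for a factor divided by its frequency for the tag-only sample.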
# ETV5 = ETV5 (Homo sapiens, UniProt P41161 1-510); settings: protein: recombinant; tags: N-terminal GST; dsDNA, one strand shown
# Method in brief: as §1
# HSF1 = HSF1 (Homo sapiens, UniProt Q00613 1-529); settings: protein: recombinant; tags: N-terminal GST; chain copies: 3; dsDNA, one strand shown
# Method in brief: as §1
# SPIC = molecular target: T2, SPIC (Homo sapiens, UniProt Q8N5J4 1-248); settings: protein: recombinant; tags: N-terminal GST; dsDNA, one strand shown
# T2 sequence: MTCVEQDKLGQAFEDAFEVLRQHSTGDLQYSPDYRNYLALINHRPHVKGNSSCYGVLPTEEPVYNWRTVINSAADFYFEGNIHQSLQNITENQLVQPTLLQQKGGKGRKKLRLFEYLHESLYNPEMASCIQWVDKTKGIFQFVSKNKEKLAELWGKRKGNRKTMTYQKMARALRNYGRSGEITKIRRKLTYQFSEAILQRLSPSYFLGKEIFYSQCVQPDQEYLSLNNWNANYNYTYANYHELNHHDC
# Method in brief: as §1
# ELF4 = ELF4 (Homo sapiens, UniProt Q99607 1-663); settings: protein: recombinant; tags: N-terminal GST; dsDNA, one strand shown
# Method in brief: as §1
# ELK4 = molecular target: T3, ELK4 (Homo sapiens, UniProt P28324-2 1-405); settings: protein: recombinant; tags: N-terminal GST; dsDNA, one strand shown
# T3 sequence: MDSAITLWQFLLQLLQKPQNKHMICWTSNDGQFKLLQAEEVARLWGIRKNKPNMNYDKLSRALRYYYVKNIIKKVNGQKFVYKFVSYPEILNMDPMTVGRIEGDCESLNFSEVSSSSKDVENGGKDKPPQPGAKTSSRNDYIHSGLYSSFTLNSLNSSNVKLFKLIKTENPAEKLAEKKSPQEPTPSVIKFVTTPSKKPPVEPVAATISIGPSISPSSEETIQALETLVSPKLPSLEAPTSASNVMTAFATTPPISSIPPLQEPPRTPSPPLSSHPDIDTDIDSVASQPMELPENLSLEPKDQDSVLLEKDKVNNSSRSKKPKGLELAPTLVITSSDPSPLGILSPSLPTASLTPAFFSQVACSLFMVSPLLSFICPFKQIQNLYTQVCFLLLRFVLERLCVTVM
# Method in brief: as §1
# ETV2 = molecular target: T4, ETV2 (Homo sapiens, UniProt O00321 1-342); settings: protein: recombinant; tags: N-terminal GST; dsDNA, one strand shown
# T4 sequence: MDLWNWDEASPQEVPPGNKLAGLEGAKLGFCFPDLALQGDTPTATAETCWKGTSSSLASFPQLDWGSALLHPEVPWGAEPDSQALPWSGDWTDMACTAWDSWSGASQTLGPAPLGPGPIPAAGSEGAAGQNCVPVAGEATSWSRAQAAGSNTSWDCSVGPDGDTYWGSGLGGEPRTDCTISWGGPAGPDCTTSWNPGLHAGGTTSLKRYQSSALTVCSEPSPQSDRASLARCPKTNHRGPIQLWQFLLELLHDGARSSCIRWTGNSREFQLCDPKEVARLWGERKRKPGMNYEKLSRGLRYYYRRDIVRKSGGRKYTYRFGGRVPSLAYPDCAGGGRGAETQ
# Method in brief: as §1
# ELF3 = molecular target: T5, ELF3 (Homo sapiens, UniProt P78545 1-371); settings: protein: recombinant; tags: N-terminal GST; dsDNA, one strand shown
# T5 sequence: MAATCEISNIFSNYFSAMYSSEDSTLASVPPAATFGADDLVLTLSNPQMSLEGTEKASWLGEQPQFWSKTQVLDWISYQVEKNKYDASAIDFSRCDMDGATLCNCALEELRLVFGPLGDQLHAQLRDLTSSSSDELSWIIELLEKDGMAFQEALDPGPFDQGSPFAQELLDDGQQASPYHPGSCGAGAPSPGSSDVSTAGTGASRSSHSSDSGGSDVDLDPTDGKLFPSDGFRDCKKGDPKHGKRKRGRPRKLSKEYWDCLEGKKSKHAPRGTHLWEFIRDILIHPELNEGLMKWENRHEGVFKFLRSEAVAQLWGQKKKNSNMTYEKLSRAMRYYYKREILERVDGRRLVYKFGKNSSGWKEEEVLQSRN
# Method in brief: as §1
# CRX = CRX (Homo sapiens, UniProt O43186 1-299); settings: protein: recombinant; tags: N-terminal GST; dsDNA, one strand shown
# Method in brief: as §1
# ETV1 = ETV1 (Homo sapiens, UniProt P50549 1-477); settings: protein: recombinant; tags: N-terminal GST; dsDNA, one strand shown
# Method in brief: as §1
# HSF1, sequence (Q00613 whole entry): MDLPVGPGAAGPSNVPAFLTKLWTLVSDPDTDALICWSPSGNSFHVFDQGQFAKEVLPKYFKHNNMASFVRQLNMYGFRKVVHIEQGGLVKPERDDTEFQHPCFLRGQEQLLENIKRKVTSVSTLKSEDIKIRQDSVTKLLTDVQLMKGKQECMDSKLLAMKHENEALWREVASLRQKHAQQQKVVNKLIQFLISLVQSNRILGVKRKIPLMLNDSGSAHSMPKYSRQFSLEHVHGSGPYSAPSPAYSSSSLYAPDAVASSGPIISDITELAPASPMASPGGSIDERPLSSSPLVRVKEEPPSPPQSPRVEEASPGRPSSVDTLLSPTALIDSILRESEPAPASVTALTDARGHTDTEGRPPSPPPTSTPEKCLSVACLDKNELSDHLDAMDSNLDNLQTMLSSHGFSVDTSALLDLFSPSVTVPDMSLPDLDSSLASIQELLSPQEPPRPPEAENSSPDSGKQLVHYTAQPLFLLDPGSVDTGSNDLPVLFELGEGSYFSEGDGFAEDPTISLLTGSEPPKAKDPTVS
# ETV5, sequence (P41161 whole entry): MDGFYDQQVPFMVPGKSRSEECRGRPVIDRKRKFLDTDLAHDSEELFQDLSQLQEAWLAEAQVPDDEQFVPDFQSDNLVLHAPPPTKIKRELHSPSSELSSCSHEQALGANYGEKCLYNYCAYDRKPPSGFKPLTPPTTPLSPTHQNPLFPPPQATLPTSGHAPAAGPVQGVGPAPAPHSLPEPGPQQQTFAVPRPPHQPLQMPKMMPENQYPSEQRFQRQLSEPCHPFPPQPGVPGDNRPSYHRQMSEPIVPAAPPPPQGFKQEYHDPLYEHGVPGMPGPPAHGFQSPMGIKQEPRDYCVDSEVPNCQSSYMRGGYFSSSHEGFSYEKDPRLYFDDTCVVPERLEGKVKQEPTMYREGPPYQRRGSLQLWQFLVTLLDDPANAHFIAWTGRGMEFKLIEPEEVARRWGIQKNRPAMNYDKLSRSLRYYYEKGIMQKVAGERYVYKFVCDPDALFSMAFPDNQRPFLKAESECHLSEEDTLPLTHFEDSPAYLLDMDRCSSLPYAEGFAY
# ELF4, sequence (Q99607 whole entry): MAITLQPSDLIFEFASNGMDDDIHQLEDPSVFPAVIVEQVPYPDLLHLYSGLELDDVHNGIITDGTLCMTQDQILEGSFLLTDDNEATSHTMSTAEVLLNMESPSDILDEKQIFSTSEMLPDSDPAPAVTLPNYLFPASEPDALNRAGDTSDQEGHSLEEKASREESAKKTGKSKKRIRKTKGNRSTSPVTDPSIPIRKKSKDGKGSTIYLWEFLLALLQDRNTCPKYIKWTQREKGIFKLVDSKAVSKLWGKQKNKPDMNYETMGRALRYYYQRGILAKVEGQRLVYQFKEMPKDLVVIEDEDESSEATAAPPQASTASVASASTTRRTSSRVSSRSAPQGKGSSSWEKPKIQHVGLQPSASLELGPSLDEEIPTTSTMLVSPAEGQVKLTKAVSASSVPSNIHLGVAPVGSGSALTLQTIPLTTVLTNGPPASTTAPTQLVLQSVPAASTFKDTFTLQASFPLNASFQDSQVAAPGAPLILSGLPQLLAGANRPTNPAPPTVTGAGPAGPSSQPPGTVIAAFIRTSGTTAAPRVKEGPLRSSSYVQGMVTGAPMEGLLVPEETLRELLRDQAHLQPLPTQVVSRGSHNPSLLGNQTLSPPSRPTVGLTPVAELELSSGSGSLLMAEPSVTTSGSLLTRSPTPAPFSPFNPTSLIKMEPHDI
# CRX, sequence (O43186 whole entry): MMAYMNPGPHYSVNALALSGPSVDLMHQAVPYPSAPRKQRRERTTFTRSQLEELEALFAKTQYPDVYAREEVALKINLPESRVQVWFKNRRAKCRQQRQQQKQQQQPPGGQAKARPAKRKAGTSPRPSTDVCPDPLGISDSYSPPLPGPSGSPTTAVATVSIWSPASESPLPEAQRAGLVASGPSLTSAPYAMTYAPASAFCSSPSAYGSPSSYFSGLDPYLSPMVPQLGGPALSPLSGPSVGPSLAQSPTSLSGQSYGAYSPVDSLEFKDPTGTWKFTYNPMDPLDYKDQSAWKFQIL
# ETV1, sequence (P50549 whole entry): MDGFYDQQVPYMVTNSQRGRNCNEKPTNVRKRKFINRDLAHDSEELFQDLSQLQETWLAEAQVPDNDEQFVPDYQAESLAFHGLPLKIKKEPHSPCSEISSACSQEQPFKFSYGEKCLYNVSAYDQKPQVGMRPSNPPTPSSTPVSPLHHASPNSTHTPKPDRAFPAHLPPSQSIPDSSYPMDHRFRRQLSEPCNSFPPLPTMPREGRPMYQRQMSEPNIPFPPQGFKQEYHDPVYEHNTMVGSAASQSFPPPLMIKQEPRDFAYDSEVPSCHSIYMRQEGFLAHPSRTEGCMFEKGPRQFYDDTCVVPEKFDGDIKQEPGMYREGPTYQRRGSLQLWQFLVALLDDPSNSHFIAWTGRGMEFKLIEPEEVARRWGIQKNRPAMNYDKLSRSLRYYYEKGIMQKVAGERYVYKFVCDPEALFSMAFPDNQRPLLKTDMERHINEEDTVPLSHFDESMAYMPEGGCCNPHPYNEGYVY
sequence,measurement,setting,value
ACTAAA,binding signal,FEV,"1.24 fold enrichment (6-mer frequency, TF over GST control)"
same,binding signal,ETV5,"1.24 fold enrichment (6-mer frequency, TF over GST control)"
same,binding signal,HSF1,"1.37 fold enrichment (6-mer frequency, TF over GST control)"
same,binding signal,SPIC,"1.14 fold enrichment (6-mer frequency, TF over GST control)"
same,binding signal,ELF4,"1.31 fold enrichment (6-mer frequency, TF over GST control)"
same,binding signal,ELK4,"1.4 fold enrichment (6-mer frequency, TF over GST control)"
same,binding signal,ETV2,"1.24 fold enrichment (6-mer frequency, TF over GST control)"
same,binding signal,ELF3,"1.33 fold enrichment (6-mer frequency, TF over GST control)"
same,binding signal,CRX,"1.6 fold enrichment (6-mer frequency, TF over GST control)"
same,binding signal,ETV1,"1.31 fold enrichment (6-mer frequency, TF over GST control)"
